Marburg entry inh: blocks Marburg virus binding to or entry into cells; Marburg virus pseudotyped entry inhibition, cell reporter; Potency, µM (doses to about 37.8 µM), inactives show at the highest dose activity change, negative = inhibition, most hits filed as inhibitors; 300,000 tested, 1.8% active; AID 540276; calls by dose curve; tested in HEK293 cells; note: potency is the fitted concentration of half-maximal effect
HCMV antiviral: human cytomegalovirus inhibition; HFF cells, HCMV-luciferase reporter, 72 h; active compounds read low; activity change, negative = inhibition, % at 57.5 µM; 410,000 tested, 4.5% active; in the data active = activity change below about -60%; inconclusive = no clear call, values can overlap the other calls; inactive = above about -39%
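Two-dose cell screen: HFF monolayers treated with compounds and infected with luciferase-expressing HCMV at 1 PFU/cell, 72 h at 37C, then lysed for luciferase measurement.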
Pf growth 96h: P. falciparum growth inhibition at 96 hours. P. falciparum luciferase reporter growth, 96 h. Potency, µM (doses to about 28.7 µM), inactives show at the highest dose activity change, negative = inhibition, usual class: inhibitors. 320,000 tested, 6.9% active. AID 504834; note: potency is the fitted concentration of half-maximal effect
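Readout is luminescence from an integrated firefly luciferase in P. falciparum. Red cells, 2% hematocrit and 0.05% parasitemia final, were cultured with compound through two parasite generations (96 hours) at 37 C, 5% CO2.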
HCV inh: blocks hepatitis C virus. Huh7.5.1 HCVcc-Cre infection, luciferase reporter, 44 h. Potency, µM (titrated, usually from 41.8 µM), inactives show at the highest dose activity change, negative = inhibition, hits mostly inhibitors. 340,000 tested, 3.4% active; note: potency is the fitted concentration of half-maximal effect
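Compounds are dispensed onto cells plated 4 h earlier at 1,000 per well, with HCVcc-Cre virus (about 0.5 moi) added next. Following 44 h of culture, luminescent signal is measured for 15 sec after 15 min with substrate at room temperature.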
Pf growth 48h: inhibits P. falciparum growth in the first generation, 48 h; P. falciparum luciferase growth in erythrocytes, 48 h; Potency, µM (top dose mostly 28.7 µM), inactives show top-dose activity change, negative = inhibition, hits mostly inhibitors; 310,000 tested, 5.9% active; note: potency is the fitted concentration of half-maximal effect
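Growth was read as firefly luciferase luminescence after a 48 h, 37 C, 5% CO2 exposure of compounds to reporter-bearing P. falciparum cultures (0.1% parasitemia, 2% hematocrit final) in Albumax-supplemented RPMI 1640.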
LASV entry inh: inhibitors of Lassa virus binding or cell entry | Lassa virus pseudotype entry inhibition, cell reporter | Potency, µM (series often up to 37.9 µM), inactives show at the top dose activity change, negative = inhibition, hits mostly inhibitors | 300,000 tested, 1.2% active | AID 540256; calls by dose curve; tested in HEK293 cells; note: potency is the fitted concentration of half-maximal effect; nearly all actives have a fitted effect of over 50% in size
* hit, by the source's call; ? = inconclusive; / = no result shown; [ ] = remark or other dose. Hits are enriched below; roughly 14% of the tested compounds scored in any of these assays. Unless noted, calls come from the whole dose curve; as a rule, active = well fitted inhibition curve with a large enough effect; inconclusive = small, poorly fitted or top-dose-only effect, or another doubt; inactive = no such curve, though single readings can be large or run the other way. % is set by controls: 0 for no effect and ±100 for the full control effect.

SMILES	Marburg entry inh	HCMV antiviral	Pf growth 96h	HCV inh	Pf growth 48h	LASV entry inh
CCOC(=O)C1(CCc2ccccc2)CCN(C2Cc3ccccc3C2)CC1	-20.2%[46.1 µM]	-4.5	-27.1%	-26.9%	?	-11.8%
Cc1ccc(C)c(S(=O)(=O)N2CCN(CC(=O)NC(C)c3ccccc3)CC2)c1 (stereo not drawn)	/	-5.4	-24.7%	?	?	/
CN1CCc2c(sc3c2C(=O)NC(c2ccc(OC(=O)c4ccccc4)cc2)N3)C1 (stereo not drawn)	?	198.8	/	/	/	?
COc1cc(OC)cc(-c2noc([C@@H]3O[C@H](CO)[C@H](O)[C@H](O)[C@H]3O)n2)c1	/	-18.7	/	/	/	/
C#CCOCCOCCOCCNc1nc(N2CCN(C(=O)[C@H]([C@@H](C)CC)n3cc([C@@H](N)Cc4ccc(O)cc4)nn3)CC2)nc(N2CCN(C(=O)[C@H](CCCCN)n3cc([C@@H](N)CO)nn3)CC2)n1	/	/	20.2%	/	-4.0%	/
CCN(CC)c1ccc(NC(=O)C(Cc2ccccc2)NS(=O)(=O)c2ccc(Br)s2)c(C)c1 (stereo not drawn)	13.3%[46.1 µM]	-10.3	/	/	/	0.7%[46.1 µM]
O=C(NCCc1csc(-c2cccc(F)c2)n1)c1ccco1	/	?	-2.2%	10µM*	15.4%	-6.0%[46.1 µM]
CN(C)CCCNC(=S)Nc1ccc(Oc2ccccc2)cc1	?	?	?	?	23.0%	14.9%
COc1c(C)cc(C(=O)C2CCCN(Cc3c(C)n(C)n(-c4ccccc4)c3=O)C2)cc1C (stereo not drawn)	?	-71.4*	?	0.8%	-3.3%	-5.8%
CCCc1cc(=O)oc2c(C)c(OCC(=O)NCCCn3ccnc3)ccc12	9.4%[46.1 µM]	-10.4	?	-11.6%	-8.1%	13.6%[46.1 µM]
COc1cc2nc(N(C)CCCNC(=O)C3CCCO3)nc(N)c2cc1OC (stereo not drawn)	?	/	/	/	/	2.5%
CCCCC(O)(c1ccccc1)C(CN1CCOCC1)c1ccccc1 (stereo not drawn)	/	-19.6	26.8%	?	?	/
Cc1nn(-c2nccs2)c2c1C(=O)CC(C)(C)C2Br (stereo not drawn)	/	-70.1*	/	-0.9%	/	/
COc1ccc(N2CCN(C(=O)c3cc(S(=O)(=O)N4CCCCCC4)ccc3OC)CC2)cc1	-8.4%	-9.6	?	-18.8%	11.7µM*	-21.4%
O=C(Nc1ccc(F)cc1)c1ccc(Br)c(S(=O)(=O)N2CCOCC2)c1	?	-27.0	3.7%	?	?	?
Cc1ccnc(NC(=O)C2CCN(S(=O)(=O)c3ccc(C)c(C)c3)CC2)c1	2.4%[46.1 µM]	-5.5	-57.1%	?	34.0%	7.7%
CCOC(=O)c1c(NC(=S)N2CCN(C)CC2)sc2c1CCN(C(=O)OCC)C2	?	-98.8*	11.7µM*	6.31µM*	13.1µM*	-15.9%[46.1 µM]
Cc1cc(C(=O)CN2C(=O)c3ccccc3S2(=O)=O)c(C)n1-c1ccccc1	8.91µM*	-89.4*	111.4%	?	-21.0%	1.58µM*
CC(=O)COc1ccc2c3c(c(=O)oc2c1C)CCCCC3	?	?	?	11.2µM*	109.5%	?
O=C1Nc2ccccc2C(=O)N2[C@H](c3cccc(Br)c3)[C@@H]3C(=O)N(Cc4ccccc4)C(=O)[C@@H]3[C@H]12	/	-60.4*	-27.9%	2.8%[8.37 µM]	-29.2%	/
O=C(CCN1CCCCC1)c1ccc2c(c1)OCCO2	-12.6%	-9.6	0.8%	-3.1%	-6.9%	9.3%
Cc1ccc(NC(=O)Nc2cccc(C)n2)cc1	/	103.8	27.2%	-19.8%	98.8%	-1.2%[46.1 µM]
Cc1cc(C)c2c(CC(=O)Nc3ccccc3C(F)(F)F)coc2c1	-11.3%[46.1 µM]	-10.9	/	/	/	20.2%[46.1 µM]
CCOC(=O)CN1C(c2ccc(O)cc2)Nc2ccc(Br)cc2C1c1ccccc1 (stereo not drawn)	?	?	3.29µM*	-25.6%	?	?
CC1CCN(c2nc3c(c(=O)[nH]c(=O)n3C)n2Cc2ccccc2Cl)CC1	/	-3.7	9.28µM*	5.6%	-22.3%	/
SMILES	Marburg entry inh	HCMV antiviral	Pf growth 96h	HCV inh	Pf growth 48h	LASV entry inh
CCC1Nc2ncnc(N3CCN(c4ccccc4)CC3)c2N(Cc2ccc(OC)cc2)C1=O (stereo not drawn)	/	3.1	11.7µM*	2.82µM*	11.7µM*	/
CCC[C@@H]1C[C@@H](C(=O)NC(C(C)Cl)[C@H]2O[C@H](SC)[C@H](O)[C@@H](O)[C@H]2O)N(C)C1 (stereo partly drawn)	/	-26.0	0.0033µM*	9.4%	?	/
COc1ccccc1NS(=O)(=O)c1ccc2oc(N)nc2c1	-11.4%[46.1 µM]	9.4	10.5%	1.6%	-16.1%	-5.2%
CCOC(=O)C1(CCCc2ccccc2)CCN(C(=O)C2CCCO2)CC1 (stereo not drawn)	?	-13.0	33.5%	-1.4%	?	?
COc1cccc(C2C3=C(N=c4s/c(=C\c5ccc(O)cc5)c(=O)n42)c2ccccc2CC3)c1OC (stereo not drawn)	20.0%	-3.8	13.1µM*	-9.3%	?	11.3%
CCOC(=O)C1=C(C)N=c2s/c(=C\c3ccc(C(=O)O)cc3)c(=O)n2C1c1ccc(OC)cc1OC (stereo not drawn)	?	2.8	/	0.9%	/	?
CCN(CC)CCn1c(NS(=O)(=O)c2ccc(C)cc2)nc2ccccc21	15.7%	18.8	10.4µM*	9.7%	-17.6%	0.4%
COc1cc(NC(=O)Nc2cccc(-c3noc(C)n3)c2)cc(OC)c1OC	/	-77.1*	/	/	/	-0.1%[46.1 µM]
CC(=O)N1CCc2c(sc3c2c(=O)n(-c2cccc(Cl)c2)c(=O)n3Cc2ccc(F)cc2Cl)C1	/	8.8	/	/	/	-17.6%[46.1 µM]
CCn1ccnc1CN1CCCC(C(=O)c2cc(C)c(OC)c(C)c2)C1 (stereo not drawn)	/	-31.8	?	?	11.7µM*	/
CC(C)ON([C@@H](C(=O)NO)C(C)C)S(=O)(=O)c1ccc(-c2ccccc2)cc1	5.17µM*	/	/	/	/	3.66µM*
CCOC(=O)C1(CCOc2ccccc2)CCN(Cc2ccc(NC(C)=O)cc2)CC1	-21.8%[46.1 µM]	30.3	15.0%	-23.8%	13.1µM*	6.5%
COc1cc(NC(=O)CSc2nc(-c3ccco3)cc(C(F)(F)F)n2)cc(OC)c1OC	-10.7%[46.1 µM]	?	/	/	/	-20.6%[46.1 µM]
COc1cc(/C=C2/SC(=Nc3ccc(O)cc3)NC2=O)cc(OC)c1O	?	27.5	1.85µM*	?	3.7µM*	?
COc1cc(/C=C2\SC(=O)NC2=O)ccc1Oc1ccc([N+](=O)[O-])cc1[N+](=O)[O-]	0.7%[46.1 µM]	-75.1*	90.9%	-4.8%	?	-25.1%
Cc1ccccc1-n1ncc2c(SCC(=O)NCc3cccs3)ncnc21	?	-36.0	5.22µM*	22.4µM*	-27.4%	?
CSCCC(c1nnnn1-c1ccc2c(c1)OCCO2)N1CCC(n2c(=O)[nH]c3ccccc32)CC1 (stereo not drawn)	/	-71.5*	/	/	/	/
Cc1nnc(SCCn2c(N3CCN(C)CC3)nc3c2c(=O)[nH]c(=O)n3C)s1	15.1%	-5.6	-14.5%	1.5%	/	5.6%
Cc1cc(C(F)F)n2nc(C(=O)Nc3cccc(C(F)(F)F)c3)nc2n1	-19.5%	-19.2	?	-11.3%	-27.4%	1.4%
CC(=O)Nc1ccc(-c2cn3ccsc3n2)cc1	-21.6%	77.2	10.4µM*	6.5%	229.5%	?
O=c1c2ccccc2nc(SCc2cccc(F)c2)n1-c1cccc(S(=O)(=O)N2CCCC2)c1	?	-37.3	6.57µM*	?	?	-24.2%
COC(=O)C1=C(C)N(Cc2ccccc2)C(=S)NC1c1ccc(Br)cc1 (stereo not drawn)	-35.9%[14.2 µM]	2.0	/	/	/	?

From PubChem
